# Test results published in PubChem BioAssay AID720504 (National Center for Advancing Translational Sciences (NCATS), 2013).
# The campaign covered roughly 360,000 compounds. About 10,000 (2.8%) were called active. About 4% were inconclusive and are not listed. This is one part of a sample in which actives are shown more often than they occur. Calls come from the whole dose curve; as a rule, active = well fitted inhibition curve with a large enough effect; inconclusive = small, poorly fitted or top-dose-only effect; inactive = flat fitted curve, though single readings scatter.
# Target: Serine/threonine-protein kinase PLK1 (Homo sapiens) (UniProt P53350)
# Test: qHTS for Inhibitors of PLK1-PDB (polo-like kinase 1 - polo-box domain): Primary Screen; note: nearly all actives have a fitted effect of over 65% in size; for max response, negative = inhibition: series mostly up to about 57 µM
# Conditions: Plk1 PBD binding of FITC phosphopeptide, fluorescence polarization
# % is set by controls: 0 for no effect and ±100 for the full control effect; potency is the fitted concentration of half-maximal effect.
# Chain of Serine/threonine-protein kinase PLK1 (Homo sapiens) (P53350 whole entry, looked up, the tested form may be a part): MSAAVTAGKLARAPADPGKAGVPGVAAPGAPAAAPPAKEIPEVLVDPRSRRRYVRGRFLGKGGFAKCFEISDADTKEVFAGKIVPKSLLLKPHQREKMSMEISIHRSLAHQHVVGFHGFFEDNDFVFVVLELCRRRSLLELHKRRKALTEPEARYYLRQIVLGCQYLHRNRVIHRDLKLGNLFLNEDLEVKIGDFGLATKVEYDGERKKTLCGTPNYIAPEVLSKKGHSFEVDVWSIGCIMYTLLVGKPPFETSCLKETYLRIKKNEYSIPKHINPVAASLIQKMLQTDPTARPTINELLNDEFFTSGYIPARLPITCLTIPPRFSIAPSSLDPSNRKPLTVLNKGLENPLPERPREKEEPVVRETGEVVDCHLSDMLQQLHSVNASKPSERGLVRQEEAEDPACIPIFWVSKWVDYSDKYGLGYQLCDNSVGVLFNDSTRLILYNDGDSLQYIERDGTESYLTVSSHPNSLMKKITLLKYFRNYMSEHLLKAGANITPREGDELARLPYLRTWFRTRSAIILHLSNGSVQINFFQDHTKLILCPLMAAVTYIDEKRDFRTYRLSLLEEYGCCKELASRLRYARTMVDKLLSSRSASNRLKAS
Structure (SMILES),"max response, negative = inhibition",Potency
O=C(NCc1ccccc1)C1CNCC(C(=O)NCc2ccccc2)C1 (stereo not drawn),1.25% (inactive),–
CCCCCCNC(=O)O[C@H]1CN(C(=O)OC(C)C)N(C(=O)OC(C)C)[C@@H]2CN(S(=O)(=O)c3ccc(C)cc3)C[C@]12O,-12.5% (inactive),–
O=C(c1ccc(N2CCCC2=O)cc1)N1CCN(c2ccc(C(F)(F)F)cc2[N+](=O)[O-])CC1,-12.4% (inactive),–
O=S1(=O)CC(N2CCN(CCO)CC2)CN1C1CCCC1 (stereo not drawn),3.7% (inactive),–
Cc1ccc(-c2ccc(/C=C(\C#N)C(N)=S)o2)c([N+](=O)[O-])c1,–,26.7 µM (active)
CC(=O)c1cccc(NC(=S)N2CCCC2)c1,-6.15% (inactive),–
CCc1nc2ccc(C(=O)Nc3ccc(OC)c(OC)c3)cn2c1N(C)C(=O)c1cccc(OC)c1,-6.83% (inactive),–
NC(c1ccccc1)c1csc(NC(=O)Nc2cccc(C(F)(F)F)c2)n1 (stereo not drawn),-4.96% (inactive),–
CC(C)Oc1ccc(CN2CCC2(C)C(=O)NCc2ccc(C(F)(F)F)cc2)cc1 (stereo not drawn),6.37% (inactive),–
Cc1ccccc1C(=O)Nc1ccccc1NC(=O)c1ccccc1C,-16.3% (inactive),–
CCOC(=O)C1CCCN(C(=O)c2ccc(N(C)C)cc2)CC1 (stereo not drawn),-4.5% (inactive),–
CNc1cncc(-c2ccc(NS(C)(=O)=O)cc2)n1,6.53% (inactive),–
Cc1ccc(-c2ccc(CN3C(C(C)C)C(=O)N(Cc4cn(CCC5OCCCO5)nn4)CCS3(=O)=O)cc2)cc1 (stereo not drawn),-2.35% (inactive),–
Clc1ccccc1Nc1nc(NCc2cccs2)nc2ccsc12,0.746% (inactive),–
CCOc1ccc(N(CC)S(=O)(=O)c2cccc3nsnc23)cc1,-8.88% (inactive),–
CCC(C)CN1C(=O)CSCC1(C)C(=O)NCc1ccccc1 (stereo not drawn),-12.2% (inactive),–
C=CCOc1ccc(/C=C2/C(=O)ON=C2C)cc1OCC,–,1.89 µM (active)
COc1ccc(-n2c(C)cc(C(=O)COC(=O)c3cc(OC)c(OC)cc3NC(=O)c3cccs3)c2C)cc1,-3.08% (inactive),–
COc1ccc(NC(=O)CN(C)C(=O)c2cc(C)oc2C)cc1,1.78% (inactive),–
CC1(C(=O)NS(=O)(=O)c2cccc(OC(F)F)c2)CCN1C(=O)COc1ccc(Cl)cc1 (stereo not drawn),3.32% (inactive),–
CN1CCN(C(=O)c2ccc(NC(=O)c3ccc(Br)o3)cc2)CC1,-7.09% (inactive),–
CCCSc1nc2c(c(=O)n(C)c(=O)n2C)n1Cc1ccc(C)cc1,-10.2% (inactive),–

Structure (SMILES),"max response, negative = inhibition",Potency
O=C1Nc2ccccc2NC(c2ccc3c(c2)OCO3)=C1N(Cc1ccc(F)cc1)C(=O)c1ccco1,-4.45% (inactive),–
O=C1C=C(c2ccc(Cl)cc2)C(=O)N1Nc1ccccc1,–,6.7 µM (active)
CCc1ccccc1N(CC(=O)NCC1CCCO1)C(=O)CCC(=O)Nc1nccs1 (stereo not drawn),–,21.2 µM (active)
O=S(=O)(Nc1ccc2nc(N3CCOCC3)sc2c1)c1ccccc1,-10.1% (inactive),–
COCCNC(=O)Nc1ccc2nc(-c3ccco3)c(-c3ccco3)nc2c1,–,21.2 µM (active)
C[C@@H]1CN([C@H](C)CO)S(=O)(=O)c2ccc(C#CC3CCCCC3)cc2O[C@H]1CN(C)C(=O)Cc1ccncc1,8.88% (inactive),–
CCCCCCn1c(SCC(=O)c2ccccc2)nc2c1c(=O)[nH]c(=O)n2C,-19.2% (inactive),–
OCCc1ccc(NCCc2ccco2)cc1,-4.52% (inactive),–
CCOC(=O)N1CCN(C(=O)C(=O)Nc2sc3c(c2C#N)CC(C)(C)OC3)CC1,-23.2% (inactive),–
O=C(Oc1ccccc1Cl)c1ccc(N2CCOCC2)c([N+](=O)[O-])c1,-14.3% (inactive),–
CC1CC(C)CN(C(=O)C2CC(=O)N(c3ccc(F)cc3)C2)C1 (stereo not drawn),-7.49% (inactive),–
COc1ccccc1NC(=O)[C@H](COCc1ccccc1)NC(=O)OC(C)(C)C,-12.1% (inactive),–
O=C1c2ccccc2C(=O)N1CCCCCCN1C(=O)c2ccccc2C1=O,-2.55% (inactive),–
CCn1cc(/C=C(\NC(=O)c2ccc(C)cc2)C(=O)NCCN2CCOCC2)c2ccccc21,–,26.7 µM (active)
CCOC(=O)C1(C)CCCN(C(=O)c2cccc(Cl)c2)C1 (stereo not drawn),-9.97% (inactive),–
CCOc1ccc(NC(=O)C(C)N2C(=O)c3ccccc3C2=O)cc1 (stereo not drawn),-11.1% (inactive),–
Cc1ccc(C)c(S(=O)(=O)N2CCN(C(=O)Nc3ccccc3)CC2)c1,-2.91% (inactive),–
COc1ccc(CCNC(=O)Nc2ccc3c(c2)c(=O)n(C)n3C)cc1OC,-18.9% (inactive),–
C[C@H]1CN(c2ccc(Br)cc2)C(=O)[C@@H]1CC(=O)Nc1ccc(Br)cc1,1% (inactive),–
NS(=O)(=O)c1ccc(CNC(=O)c2cnccn2)cc1,–,16.8 µM (active)
CCn1c(=S)[nH]c2cc(S(=O)(=O)N3CCOCC3)ccc21,–,29.9 µM (active)
O=C(CCN1CCCCC1)Nc1ccc(F)c(F)c1,-0.714% (inactive),–

Structure (SMILES),"max response, negative = inhibition",Potency
CCOC(=O)N1CCN(CC(=O)c2c(C)[nH]c3ccccc23)CC1,–,3.77 µM (active)
CC(C)c1cccc(C(C)C)c1Nc1cn[nH]c1,3.35% (inactive),–
CSC1=NN(c2ccccc2)CN(c2ccccc2)N1C,3.5% (inactive),–
O=c1[nH]c2ccccc2n2c(-c3ccccc3)nnc12,–,0.947 µM (active)
CN=C1SC(CC(=O)Nc2ccc(C(=O)O)cc2)C(=O)N1C (stereo not drawn),-12.2% (inactive),–
Cc1ccc(CNC(=O)Nc2nnc([C@H]3C[C@H](O)[C@@H](CO)O3)s2)cc1,6.99% (inactive),–
COc1cc(-c2n[nH]c(=S)n2Cc2ccccc2)cc(OC)c1OC,-6.45% (inactive),–
O=C(Nc1cc(Br)ccc1F)c1nc[nH]c1C(=O)NCc1ccccc1,-13.2% (inactive),–
CCn1c(CSc2ncccn2)nnc1SCC(=O)N1c2ccccc2CC1C (stereo not drawn),-13% (inactive),–
CC1(C(=O)NS(=O)(=O)c2ccc(C#N)cc2)CCN1C(=O)CC1CCCC1 (stereo not drawn),1.71% (inactive),–
CCCn1cc(S(=O)(=O)c2ccc(C)cc2)c(=O)c2cc(OCC)ccc21,-12.4% (inactive),–
CSc1ccc(CNC(=O)C2(C)CCCN2C)cc1 (stereo not drawn),-4.46% (inactive),–
COCCn1c(SCC(=O)Nc2ccc(F)cc2F)nc2c(c1=O)SCC2,10.8% (inactive),–
CCOc1cc(/C=N/NC(=O)c2ccncc2)cc(Br)c1O,-2.72% (inactive),–
O=C(/C=C/[C@H]1O[C@@H](n2cnc3c(NC(=O)c4ccccc4)ncnc32)[C@H](O)[C@@H]1O)NCc1ccccc1,-4.8% (inactive),–
CN(C)C(=O)c1cccc(-c2cnc3c(NC=O)cc(-c4ccc(F)cc4)cn23)c1,-19.5% (inactive),–
COc1ccc(/C=N/N=C2/C(=O)Nc3ccccc32)cc1O,–,23.8 µM (active)
COC(=O)c1ccc(/C=N/N2C(C)CCCC2C)cc1 (stereo not drawn),-11.6% (inactive),–
O=C(Oc1ccc(Br)cc1C(=S)N1CCOCC1)c1cccc([N+](=O)[O-])c1,–,11.9 µM (active)
O=C(CSc1ccccc1)Nc1cccc(S(=O)(=O)N2CCCCC2)c1,3.72% (inactive),–
Cc1ccc(C(=O)NC(=S)Nc2ccc(N3CCOCC3)cc2)cc1,-12.8% (inactive),–
CN(C(=O)COC(=O)c1ccc(Br)o1)c1c(N)n(Cc2ccccc2)c(=O)[nH]c1=O,2.32% (inactive),–

Structure (SMILES),"max response, negative = inhibition",Potency
Cc1ccc(-c2nn(-c3ccccc3)cc2C(=O)Nc2cccc(S(=O)(=O)N3CCOCC3)c2)cc1,-5.73% (inactive),–
CC12CN(Cc3ccccc3)CC(C)(CN(Cc3ccccc3)C1)C2=NO,–,5.32 µM (active)
CCc1nc2ccc(C(=O)N3CCN(S(=O)(=O)CC)CC3)cn2c1N(C=O)CCC(C)C,-4.19% (inactive),–
N#Cc1cccc(NC(=O)c2cc(C3CCCCN3C(=O)CCc3ccccc3)on2)c1 (stereo not drawn),4.56% (inactive),–
CCCc1ccc(C(O)c2ncc(-c3cccc(OC)c3)[nH]2)cc1 (stereo not drawn),-2.5% (inactive),–
CCc1ccc(/C=N/NC(=O)c2ccc(OC3CCCC3)cc2)s1,–,11.9 µM (active)
CCNC(=O)C1(C)CCCN(Cc2noc(-c3ccccc3OC)n2)C1 (stereo not drawn),-4.99% (inactive),–
CC(C)(C(=O)N1CCC1(C)C(=O)NS(=O)(=O)c1ccc(Br)cc1)c1ccccc1 (stereo not drawn),-7.26% (inactive),–
CCOC(=O)c1sc(=S)n2c1[nH]c(=O)c1ccc(C(=O)OC)cc12,–,6.7 µM (active)
COc1ccc(C(=O)NCc2nnc(SCC(=O)NC3=NCCS3)n2C)cc1,-0.0324% (inactive),–
COc1cc(N2C(=O)CSC2=S)cc(OC)c1OC,-18.2% (inactive),–
Fc1ccc(Nc2nnns2)cc1,–,13.4 µM (active)
CCOc1ccc(N2C(=O)CSC2=NC#N)cc1,-14.5% (inactive),–
Cc1cc(C(=O)CC#N)c(C)n1CC(F)(F)F,-1.11% (inactive),–
COC(=O)[C@@]1(Cc2ccc(OC)cc2)[C@H]2c3cc(C(=O)N4CCCC4)n(Cc4ccc(OC(F)(F)F)cc4)c3C[C@H]2CN1C(=O)c1ccccc1,4.68% (inactive),–
O=[N+]([O-])c1cc(S(=O)(=O)Nc2cccc(Cl)c2)ccc1N=Nc1c(O)[nH]c2ccccc12,–,84.4 µM (active)
Cc1cccc(C)c1NC(=O)C1CCCN1C(=O)OC(C)(C)C (stereo not drawn),–,23.8 µM (active)
CC(=O)OC(COc1ccc(F)cc1)Cn1cnc2ccccc21 (stereo not drawn),–,37.7 µM (active)
COc1ccc(C(=O)N2CCCC(C(=O)c3ccccc3OC)C2)cc1OC (stereo not drawn),-20.4% (inactive),–
COc1ccc(S(=O)(=O)N(C)C[C@H]2OCc3cnnn3CCCC(=O)N([C@H](C)CO)C[C@H]2C)cc1,-13.3% (inactive),–
O=C(OCC(=O)N1CCCCCC1)c1cccc(Cl)c1Cl,-1.69% (inactive),–
CCCOC(=O)c1ccc(N2C(=O)c3ccccc3C2=O)cc1,-2.78% (inactive),–
